Source: PMC11574364

How the values were obtained:
Experiment in all cases: protein domain microarray probed with biotinylated miRNA; Domain array: 20 mM Tris-HCl pH 7.4, 200 mM KCl, 0.2 mM EDTA, 0.05% NP40, 2 ug/ul heparin, overnight 4 C. ORF array: PBS pH 7.0 with RNase inhibitor, 100 ng RNA; high values mean tight binding
Conditions in all cases: ssRNA
hnRNP-A2/B1 = hnRNP-A2/B1 (Homo sapiens, UniProt P22626)
DAZAP1 = target: T1, DAZAP1 (Homo sapiens, UniProt Q96EP5)
T1 sequence: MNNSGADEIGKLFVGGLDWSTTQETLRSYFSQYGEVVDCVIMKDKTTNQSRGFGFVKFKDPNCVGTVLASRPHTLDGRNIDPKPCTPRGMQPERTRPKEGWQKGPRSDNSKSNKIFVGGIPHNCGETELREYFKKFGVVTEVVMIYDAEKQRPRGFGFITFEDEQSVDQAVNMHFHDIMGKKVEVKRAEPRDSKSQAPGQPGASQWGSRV

ELAVL2 = ELAVL2 (Homo sapiens, UniProt Q12926)
CPEB2 = target: T2, CPEB2 (Homo sapiens, UniProt Q7Z5Q1)
T2 sequence: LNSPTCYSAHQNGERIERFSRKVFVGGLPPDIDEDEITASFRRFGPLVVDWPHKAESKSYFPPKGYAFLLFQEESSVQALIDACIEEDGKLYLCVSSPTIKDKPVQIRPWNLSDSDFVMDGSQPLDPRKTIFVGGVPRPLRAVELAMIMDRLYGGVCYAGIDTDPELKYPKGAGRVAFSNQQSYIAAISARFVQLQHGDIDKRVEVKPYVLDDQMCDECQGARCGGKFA

hnRNP-C1/C2 = hnRNP-C1/C2 (Homo sapiens, UniProt P07910)
CELF6(3) = CELF6(3) (Homo sapiens, UniProt Q96J87)
Matrin-3 = target: T3, Matrin-3 (Homo sapiens, UniProt P43243)
T3 sequence: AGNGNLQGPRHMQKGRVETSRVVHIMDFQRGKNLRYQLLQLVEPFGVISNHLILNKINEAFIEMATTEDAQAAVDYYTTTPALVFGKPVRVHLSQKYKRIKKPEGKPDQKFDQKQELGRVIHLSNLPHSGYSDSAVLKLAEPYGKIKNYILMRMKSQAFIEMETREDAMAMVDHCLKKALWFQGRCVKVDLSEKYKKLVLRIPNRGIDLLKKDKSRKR

ZCRB1 = ZCRB1 (Homo sapiens, UniProt Q8TBF4)
PABP3 = PABP3 (Homo sapiens, UniProt Q9H361)
HNRPLL = target: T4, HNRPLL (Homo sapiens, UniProt Q8WVV9)
T4 sequence: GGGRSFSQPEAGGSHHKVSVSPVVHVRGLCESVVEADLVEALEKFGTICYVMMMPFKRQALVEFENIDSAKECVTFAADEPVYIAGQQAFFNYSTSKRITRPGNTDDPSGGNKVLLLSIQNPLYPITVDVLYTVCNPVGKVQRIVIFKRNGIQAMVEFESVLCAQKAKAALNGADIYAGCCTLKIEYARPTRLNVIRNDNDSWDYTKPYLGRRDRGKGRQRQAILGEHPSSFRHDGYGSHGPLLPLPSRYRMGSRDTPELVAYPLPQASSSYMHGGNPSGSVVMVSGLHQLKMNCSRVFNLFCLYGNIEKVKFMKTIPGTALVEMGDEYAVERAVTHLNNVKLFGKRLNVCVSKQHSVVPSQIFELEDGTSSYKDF

hnRNP-A2/B1, sequence (P22626 1-210): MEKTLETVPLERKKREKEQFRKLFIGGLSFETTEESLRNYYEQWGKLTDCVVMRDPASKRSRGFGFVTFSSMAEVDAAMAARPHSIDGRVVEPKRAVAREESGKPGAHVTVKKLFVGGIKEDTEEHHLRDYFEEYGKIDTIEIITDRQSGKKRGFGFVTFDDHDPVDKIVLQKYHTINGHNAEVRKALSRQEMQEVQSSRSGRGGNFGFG
CELF6(3), sequence (Q96J87 372-481): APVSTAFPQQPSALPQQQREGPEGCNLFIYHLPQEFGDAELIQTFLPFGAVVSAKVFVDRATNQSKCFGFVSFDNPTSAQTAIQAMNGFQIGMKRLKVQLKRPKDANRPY
hnRNP-C1/C2, sequence (P07910 1-110): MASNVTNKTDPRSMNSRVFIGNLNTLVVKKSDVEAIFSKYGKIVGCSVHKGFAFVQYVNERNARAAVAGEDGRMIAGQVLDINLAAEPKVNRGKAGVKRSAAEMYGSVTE
ZCRB1, sequence (Q8TBF4 1-110): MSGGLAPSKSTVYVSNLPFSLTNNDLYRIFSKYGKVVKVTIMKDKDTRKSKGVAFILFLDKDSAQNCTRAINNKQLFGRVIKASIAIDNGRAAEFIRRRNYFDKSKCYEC
ELAVL2, sequence (Q12926 20-359): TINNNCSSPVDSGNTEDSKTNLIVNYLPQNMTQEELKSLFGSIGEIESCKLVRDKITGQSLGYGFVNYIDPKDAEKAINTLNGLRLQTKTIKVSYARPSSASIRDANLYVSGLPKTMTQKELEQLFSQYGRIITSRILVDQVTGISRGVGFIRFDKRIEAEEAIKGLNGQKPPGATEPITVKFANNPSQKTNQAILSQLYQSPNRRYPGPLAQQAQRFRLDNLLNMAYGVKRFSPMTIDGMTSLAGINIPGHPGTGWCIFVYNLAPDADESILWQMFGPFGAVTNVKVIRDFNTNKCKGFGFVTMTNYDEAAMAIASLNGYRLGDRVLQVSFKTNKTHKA
PABP3, sequence (Q9H361 1-390): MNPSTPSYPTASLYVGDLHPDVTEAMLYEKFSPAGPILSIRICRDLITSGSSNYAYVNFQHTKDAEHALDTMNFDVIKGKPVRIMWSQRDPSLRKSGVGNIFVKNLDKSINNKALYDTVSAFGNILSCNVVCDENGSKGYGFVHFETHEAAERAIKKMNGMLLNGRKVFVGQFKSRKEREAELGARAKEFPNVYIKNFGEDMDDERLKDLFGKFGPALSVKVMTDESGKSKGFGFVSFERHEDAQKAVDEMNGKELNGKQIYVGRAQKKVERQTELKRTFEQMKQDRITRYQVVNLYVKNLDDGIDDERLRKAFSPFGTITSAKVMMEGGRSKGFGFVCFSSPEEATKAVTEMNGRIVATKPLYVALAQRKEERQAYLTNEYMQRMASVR

Sequence	binding signal (hnRNP-A2/B1) [fluorescence intensity]	binding signal (DAZAP1) [fluorescence intensity]	binding signal (ELAVL2) [fluorescence intensity]	binding signal (CPEB2) [fluorescence intensity]	binding signal (hnRNP-C1/C2) [fluorescence intensity]	binding signal (CELF6(3)) [fluorescence intensity]	binding signal (Matrin-3) [fluorescence intensity]	binding signal (ZCRB1) [fluorescence intensity]	binding signal (PABP3) [fluorescence intensity]	binding signal (HNRPLL) [fluorescence intensity]
UAGCUUAUCAGACUGAUGUUGA	255 ± 27.4	717 ± 152	653 ± 28.8	118 ± 118	162 ± 10.4	42.1 ± 8.05	38.7 ± 15.4	189 ± 14.5		
UGAGGUAGUAGGUUGUGUGGUU	2240 ± 7.74	2560 ± 130	1370 ± 72.6	108 ± 11.6	742.6 ± 1.1	653 ± 52	496.54 ± 0.269	1440 ± 63.3	334 ± 26	120 ± 20.3
AGAGGUAGUAGGUUGCAUAGUU	3610 ± 47.7	3900 ± 300	1660 ± 45	65.7 ± 16.8	406 ± 24	608 ± 73.6	201 ± 2.89	1460 ± 22.6	119 ± 10.5	123 ± 7.11
CAGUGCAAUGAUGAAAGGGCAU	2236 ± 9.55	1540 ± 260	965 ± 66.1	35.7 ± 11	146 ± 4.99	151 ± 17.8	116 ± 6.43	824 ± 79.4	60.5 ± 8.1	68.7 ± 5.11
UGAGGUAGUAGGUUGUAUAGUU	1499 ± 4.81	1600 ± 139	608.35 ± 0.587	42.8 ± 2.43	244.2 ± 0.382	282 ± 110	69.3 ± 9.98	602 ± 7.03	31.2 ± 7.62	
UGAGGUAGUAGGUUGUAUGGUU	2642 ± 18.6	2980 ± 146	1210 ± 62.5	66.6 ± 14.3	636.15 ± 0.594	628 ± 29.6	251.8 ± 1.32	1150 ± 9.06	211 ± 6.4	97.4 ± 6.78
